From PubChem BioAssay (NCATS)
Results filed as inconclusive are left out. Calls of active or inactive are those of the source. The call rests on the fitted dose curve; in most records, active means well fitted curve in the direction sought with a large enough effect; inconclusive means small, poorly fitted or top-dose-only effect, or another doubt; inactive means no such curve, though single readings can be large; an effect the other way counts as inactive or inconclusive.

Legend:
[1] = Cellular Toxicity (caspase-3) Mesangial (AID 660); conditions: mesangial cells, normalized: DMSO 0%, 100 µM tamoxifen 100%; at 91.7 µM (top of the series);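 further: combined caspase 3 and 7 activity read by Caspase-Glo luminescence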
Summary of the method: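 Mesangial cells, 1000/well, 5 h settle at 37 °C; compound 16 h, 37 °C; Caspase-Glo 3/7 reagent 20 min RT; luminescence. Norm.: DMSO = 0%, tamoxifen 100 uM = 100%. AC50, Hill fit.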

[2] = Cellular Toxicity (caspase-3) SK-N-SH (AID 661);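 further: 0% = DMSO basal and 100% = 10 µM staurosporine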
Summary of the method: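 Human neuroblastoma SK-N-SH, 1500 cells/well, 5 hr pre-incubation, then compound 16 hr, 37 °C. Caspase-Glo 3/7 reagent, 1 hr RT, luminescence. Norm. to DMSO/10 uM staurosporine; Hill-fit AC50.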

[3] = Cellular Toxicity (caspase-3) H-4-II-E (AID 663); conditions: H-4-II-E rat hepatoma, scaled: DMSO 0%, 100 µM tamoxifen 100%; at 92.2 µM (top of the series);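 further: cells exposed to compound for 16 hr before readout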
Summary of the method: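 Rat hepatoma H-4-II-E cells (1500/well) plated 5 hr, then exposed to compound titrations for 16 hr at 37 °C. Caspase-Glo 3/7 luminescence read after 20 min at RT; data normalized to DMSO and 100 uM tamoxifen, AC50 from Hill fits.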

[4] = Cellular Toxicity (caspase-3) Hek293 (AID 664); conditions: HEK293 caspase-3 activation, DMSO = 0%, 100 µM tamoxifen = 100%; at 92.2 µM (top of the series);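 further: cells exposed to compound for 16 h at 37 °C before readout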
Summary of the method: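 Cells plated, 5 hr at 37 °C; compounds added; 16 hr at 37 °C; Caspase-Glo 3/7 reagent, 20 min RT; luminescence read. Activation expressed relative to DMSO and 100 uM tamoxifen, AC50 by Hill model.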

[5] = Cellular Toxicity (caspase-3) N2a (AID 665);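 further: compound exposure lasted 16 h at 37 °C before readout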
Summary of the method: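 N2a cells, 1500/well, 5 h settle at 37 °C; cpd 16 h, 37 °C; Caspase-Glo 3/7, 1 h RT; luminescence. Norm: DMSO = 0, 10 uM staurosporine = 100%. AC50, Hill fit.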

[6] = Cellular Toxicity (caspase-3) NIH 3T3 (AID 666);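 further: caspase signal read after 16 h compound exposure; 0% = DMSO basal and 100% = 100 µM tamoxifen stimulation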
Summary of the method: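 Luminescence from aminoluciferin released by caspase-3/7 cleavage of a peptide substrate served as read-out. Mouse fibroblast NIH 3T3 cells were exposed to compounds over a concentration range for 16 hours, and AC50 values came from standard Hill modelling.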

[7] = Cellular Toxicity (caspase-3) Renal Proximal Tubule (AID 667); conditions: Potency: caspase-3 activation;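 further: cells exposed to compound for 16 hours at 37 °C before detection; 0% = DMSO basal and 100% = 10 µM staurosporine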
Summary of the method: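 In qHTS format, rat primary proximal tubule cells seeded at 1000 per well are exposed to compounds for 16 hours at 37 °C. An increase in Caspase-Glo 3/7 luminescence indicates caspase activation.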

[8] = biological target: Cytochrome P450 3A4 (Homo sapiens) (UniProt P08684); assay: qHTS Assay for Inhibitors and Substrates of Cytochrome P450 3A4 (AID 884); further: on the % scale 0 is the no-effect control and ±100 the full control effect; nearly all actives have a fitted effect of over 50% in size
Sequence of Cytochrome P450 3A4 (Homo sapiens) (P08684 whole entry, looked up): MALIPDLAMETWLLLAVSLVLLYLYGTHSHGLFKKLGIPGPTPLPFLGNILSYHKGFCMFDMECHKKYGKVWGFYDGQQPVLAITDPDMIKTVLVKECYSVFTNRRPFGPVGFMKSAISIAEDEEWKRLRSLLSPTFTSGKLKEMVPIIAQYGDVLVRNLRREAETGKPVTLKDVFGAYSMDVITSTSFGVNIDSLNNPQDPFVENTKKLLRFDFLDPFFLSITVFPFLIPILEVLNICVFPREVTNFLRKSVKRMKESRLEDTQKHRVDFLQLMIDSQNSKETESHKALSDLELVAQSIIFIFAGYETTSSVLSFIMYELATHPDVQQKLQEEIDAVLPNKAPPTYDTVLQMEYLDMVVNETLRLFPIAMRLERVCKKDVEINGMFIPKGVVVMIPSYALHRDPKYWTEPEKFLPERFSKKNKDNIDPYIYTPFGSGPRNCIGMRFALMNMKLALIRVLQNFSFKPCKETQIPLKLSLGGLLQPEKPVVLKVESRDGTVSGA
Summary of the method: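 20 nM human CYP3A4 with 25 uM Luciferin-PPXE (at KM) in 200 mM KPO4, preincubated 10 min with compound; NADPH regeneration started a 60 min RT reaction. Luciferin detected by luminescence, normalized to 57 uM ketoconazole as full inhibition.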

[9] = Cell Viability - LYMP2-001 (AID 921);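 further: cells exposed to compound for 24 h at 37 °C; 0% = DMSO only and full inhibition = tetraoctylammonium bromide control wells; nearly all actives have a fitted effect of over 70% in size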
Summary of the method: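 qHTS, 1536-well; lymphoblastoid cells, 24 hr compound, 37 C; ATP by CellTiter-Glo, 30 min RT; luminescence; Hill-fit AC50.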

[10] = MultiTox-Fluor Cytotoxicity Assay - LYMP1-001 - Dead Cells (AID 946)
Summary of the method: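 LYMP1-001 lymphoblastoid cells (2500/well) treated 16 h at 37 C. Dead-cell protease cleavage of bis-AAF-R110 read at Ex/Em 485/520. Normalized to DMSO and 15 uM tetraoctylammonium bromide; AC50 from Hill fits.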

[11] = Cell Viability - LYMP1-002 - Assay at 16 hr (AID 948);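 further: 0% = DMSO alone and full effect = 92 µM tetraoctylammonium bromide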
Summary of the method: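 Acute cytotoxicity is scored as a concentration-dependent fall in intracellular ATP in a human lymphoblastoid line (LYMP1-002) after 16 hr compound exposure at 37 C, measured by luciferase luminescence.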

[12] = MultiTox-Fluor Cytotoxicity Assay - LYMP1-002 - Live Cells (AID 955); further: on the % scale 0 is the no-effect control and ±100 the full control effect
Summary of the method: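 Read-out is live-cell protease activity (cell-permeant GF-AFC substrate, fluorescence Ex/Em=405/510), where a decrease indicates acute toxicity. Human lymphoblastoid cells were treated 16 hours at 37 C in a concentration series, and AC50 values came from standard Hill modelling.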

[13] = MultiTox-Fluor Cytotoxicity Assay - LYMP1-002 - Dead Cells (AID 960); further: nearly all actives have a fitted effect of over 60% in size
Summary of the method: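 LYMP1-002 cells 2500/well; 5 hr 37 C pre-incubation; compound 16 hr 37 C; MultiTox-Fluor reagent 60 min RT; dead-cell fluor Ex/Em 485/520. Norm. to DMSO (0%) vs 15 uM tetraoctylammonium bromide (100%); Hill AC50.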

[14] = MultiTox-Fluor Cytotoxicity Assay - LYMP1-003 - Dead Cells (AID 961); further: nearly all actives have a fitted effect of over 70% in size
Summary of the method: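 LYMP1-003 human lymphoblastoid cells (2500/well) exposed to compound 16 h at 37 C in complete medium; dead-cell protease read with bis-AAF-R110 fluorescence (Ex/Em 485/520) after 60 min at room temperature. Normalized to DMSO and 15 uM tetraoctylammonium bromide; AC50 from Hill fit.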

[15] = MultiTox-Fluor Cytotoxicity Assay - LYMP1-003 - Live Cells (AID 962);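 further: 0% = DMSO only and full loss = 92 µM tetraoctylammonium bromide; cytotoxic hits lower the live-cell protease signal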
Summary of the method: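 qHTS, 1536-well; 2500 cells/well LYMP1-003; 5 hr 37 C settle; cpd 16 hr 37 C; MultiTox-Fluor reagent 60 min RT; live-cell protease fluor. 405/510; Hill-fit AC50; tetraoctylammonium bromide pos. ctrl.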

[16] = Cell Viability - LYMP1-003 - Assay at 40 hr (AID 964); further: on the % scale 0 is the no-effect control and ±100 the full control effect; nearly all actives have a fitted effect of over 60% in size
Summary of the method: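 Cells were seeded at 2500 per well and incubated 5 hr at 37 C. Compounds were added across a concentration series and left 40 hr at 37 C. CellTiter-Glo was added for 30 min at room temperature before luminescence reading.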

[17] = Cell Viability - LYMP1-003 - Assay at 24 hr (AID 963);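 further: plate controls were DMSO only for no effect and tetraoctylammonium bromide positive control for full effect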
Summary of the method: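 Cells seeded at 2500/well, 5 hr at 37 C; compounds added; 24 hr at 37 C; CellTiter-Glo added, 30 min room temperature; luminescence read. Decrease in ATP taken as cytotoxicity, AC50 from Hill modelling.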

[18] = Cell Viability - LYMP2-003 (AID 965);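 further: cells exposed to compounds for 24 h before reading; 0% = DMSO only and full effect = 92 µM tetraoctylammonium bromide; nearly all actives have a fitted effect of over 50% in size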
Summary of the method: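 Acute cytotoxicity is scored as a concentration-dependent drop in intracellular ATP, measured by luciferase luminescence in human lymphoblastoid cells treated for 24 hours at 37 C. AC50 values derive from Hill-equation modelling.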

[19] = MultiTox-Fluor Cytotoxicity Assay - LYMP1-001 - Live Cells (AID 947);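 further: 0% = DMSO only and full inhibition = tetraoctylammonium bromide control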

COc1ccc(N)c(C)c1
inactive: caspase-3 activation [1] 2.2% | outcome [2] | caspase-3 activation [3] 0.764% | caspase-3 activation [4] -0.876% | outcome [5] | outcome [6] | Potency [7] | Potency [8] | Potency [9] | outcome [10] | outcome [11] | outcome [12] | outcome [13] | Potency [14] | Potency [15] | Potency [16]

COc1ccccc1[N+](=O)[O-]
inactive: caspase-3 activation [1] -1.05% | outcome [2] | caspase-3 activation [3] 0.0394% | caspase-3 activation [4] -0.651% | outcome [5] | outcome [6] | Potency [7] | Potency [8] | Potency [9] | outcome [10] | outcome [11] | outcome [12] | outcome [13] | Potency [14] | Potency [15] | Potency [17] | Potency [16] | Potency [18]

Clc1ccccn1
inactive: caspase-3 activation [1] 0.0313% | outcome [2] | caspase-3 activation [3] -0.264% | caspase-3 activation [4] 0.154% | outcome [5] | outcome [6] | Potency [7] | Potency [8] | Potency [9] | outcome [10] | outcome [11] | outcome [12] | outcome [13] | Potency [14] | Potency [15] | Potency [17] | Potency [16] | Potency [18]

Cc1ccc(C(C)(C)C)cc1
inactive: caspase-3 activation [1] -0.798% | outcome [2] | caspase-3 activation [3] 0.123% | caspase-3 activation [4] -1.91% | outcome [5] | outcome [6] | Potency [7] | Potency [8] | Potency [9] | outcome [10] | outcome [11] | outcome [12] | outcome [13] | Potency [14] | Potency [15] | Potency [17] | Potency [16] | Potency [18]

Cc1ccccc1Br
inactive: caspase-3 activation [1] -0.877% | outcome [2] | caspase-3 activation [3] 0.309% | caspase-3 activation [4] -0.786% | outcome [5] | outcome [6] | Potency [7] | Potency [8] | Potency [9] | outcome [10] | outcome [11] | outcome [12] | Potency [14] | Potency [15] | Potency [17] | Potency [16] | Potency [18]

CC(C)(C)c1ccc(OCC2CO2)cc1 (stereo not drawn)
inactive: caspase-3 activation [1] 1.34% | outcome [2] | caspase-3 activation [3] 0.475% | caspase-3 activation [4] -2.1% | outcome [5] | outcome [6] | Potency [7] | Potency [8] | Potency [9] | outcome [10] | outcome [11] | outcome [12] | outcome [13] | Potency [14] | Potency [15] | Potency [17] | Potency [18]

C=CC(=O)OCCCC
inactive: caspase-3 activation [1] 0.429% | outcome [2] | caspase-3 activation [3] -0.465% | caspase-3 activation [4] 0.453% | outcome [5] | outcome [6] | Potency [7] | Potency [8] | Potency [9] | outcome [19] | outcome [11] | outcome [12] | outcome [13] | Potency [14] | Potency [15] | Potency [17] | Potency [16] | Potency [18]

CC#N
inactive: caspase-3 activation [1] 1.61% | outcome [2] | caspase-3 activation [3] 0.385% | caspase-3 activation [4] 1.27% | outcome [5] | outcome [6] | Potency [7] | Potency [8] | Potency [9] | outcome [10] | outcome [11] | outcome [12] | outcome [13] | Potency [14] | Potency [15] | Potency [17] | Potency [16] | Potency [18]

NC(=O)CCCCC(N)=O
inactive: caspase-3 activation [1] -0.354% | outcome [2] | caspase-3 activation [3] 0.202% | caspase-3 activation [4] -0.72% | outcome [5] | outcome [6] | Potency [7] | Potency [8] | Potency [9] | outcome [10] | outcome [11] | outcome [12] | outcome [13] | Potency [14] | Potency [15] | Potency [17] | Potency [16] | Potency [18]

Cc1cc(C)cc(N)c1
inactive: caspase-3 activation [1] -0.679% | outcome [2] | caspase-3 activation [3] -0.0763% | caspase-3 activation [4] -0.185% | outcome [5] | outcome [6] | Potency [7] | Potency [8] | Potency [9] | outcome [10] | outcome [11] | outcome [12] | outcome [13] | Potency [14] | Potency [15] | Potency [17] | Potency [16] | Potency [18]

CCOCCOCC
inactive: caspase-3 activation [1] 0.404% | outcome [2] | caspase-3 activation [3] 1.77% | caspase-3 activation [4] 4.51% | outcome [5] | outcome [6] | Potency [7] | Potency [8] | Potency [9] | outcome [10] | outcome [11] | outcome [12] | Potency [14] | Potency [15] | Potency [17] | Potency [18]

O=C1OC(=O)c2c(Br)c(Br)c(Br)c(Br)c21
inactive: caspase-3 activation [1] 0.186% | outcome [2] | caspase-3 activation [3] 0.557% | caspase-3 activation [4] 1.35% | outcome [5] | outcome [6] | Potency [7] | Potency [8] | outcome [10] | outcome [19] | outcome [11] | outcome [12] | outcome [13] | Potency [14] | Potency [15] | Potency [17] | Potency [16]

O=C(O)/C=C/C(=O)O
inactive: caspase-3 activation [1] -0.622% | outcome [2] | caspase-3 activation [3] 1.4% | caspase-3 activation [4] -1.62% | outcome [5] | outcome [6] | Potency [7] | Potency [8] | Potency [9] | outcome [10] | outcome [11] | outcome [12] | Potency [14] | Potency [15] | Potency [17] | Potency [16]

CCC=O
inactive: caspase-3 activation [1] -0.374% | outcome [2] | caspase-3 activation [3] 0.94% | caspase-3 activation [4] 1.43% | outcome [5] | outcome [6] | Potency [7] | Potency [8] | outcome [10] | outcome [19] | outcome [11] | outcome [12] | outcome [13] | Potency [14] | Potency [15] | Potency [17] | Potency [16] | Potency [18]
